# Shown are actives, neighbours in structure and some others; about 1.5% of the full set was active somewhere.
# BLM helicase inh = qHTS Assay for Inhibitors of Bloom's syndrome helicase (BLM) | RecQ-like DNA helicase BLM (Homo sapiens), P54132 | recombinant BLM DNA unwinding, fluorescence dequenching | Potency, µM (doses to about 56.1 µM), without a hit: top-dose activity change, negative = inhibition, hits mostly inhibitors | 350,000 compounds, 0.2% hits;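 note: potency is the fitted concentration of half-maximal effect; plate controls were vehicle for no effect and no enzyme for full effect; nearly all actives have a fitted effect of over 35% in size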
# APE1 inh = qHTS Assay for Inhibitors of the Human Apurinic/apyrimidinic Endonuclease 1 (APE1) | recombinant APE1, TAMRA/BHQ-2 abasic DNA cleavage fluorescence | Potency, µM (doses to about 65.8 µM), inactives show at the top dose activity change, negative = inhibition, hits mostly inhibitors | 350,000 compounds, 0.35% hits;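 note: potency is the fitted concentration of half-maximal effect; plate controls were vehicle for no effect and reference inhibitor for full effect; nearly all actives have a fitted effect of over 55% in size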
#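 Compound pre-exposure to 0.75 nM APE1, 15 min at ambient temperature. Reaction initiated with 50 nM TAMRA/BHQ-2 THF substrate, read immediately in kinetic mode, 525 nm excitation, 598 nm emission.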
# PI5P4K alpha inh = qHTS for Inhibitors of phosphatidylinositol 5-phosphate 4-kinase (PI5P4K). PI5P4Kalpha enzyme, ADP-Glo luminescence, 60 min; stronger effect = lower value. AID 652105, 2013. max response, %. 330,000 compounds, 1.2% hits. Phosphatidylinositol 5-phosphate 4-kinase type-2 alpha (Homo sapiens), P48426; active = max response of -50% or lower; inconclusive = between -30% and -50%; inactive = -30% or higher; note: value at the top dose of about 77 µM
#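 qHTS, 1536-well: enzyme/substrate mix, compound by pin tool, 5 microM ATP final; RT 60 min; ADP-Glo reagents 1 (45 min) then 2 (30 min); luminescence.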
# RECQ1 helicase = qHTS Assay for Inhibitors of RecQ-Like Dna Helicase 1 (RECQ1). ATP-dependent DNA helicase Q1 (Homo sapiens), P46063. RECQ1 DNA unwinding, red fluorescence kinetic read. Potency, µM (top dose mostly 57.3 µM), for inactives: at the highest dose activity, negative = inhibition, most hits filed as inhibitors. 240,000 compounds, 0.54% hits. AID 2549, 2010;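 note: potency is the fitted concentration of half-maximal effect; plate controls were vehicle for no effect and no enzyme for full effect; nearly all actives have a fitted effect of over 30% in size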
#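 50 nM RECQ1T1 preincubated 15 min with compound in Tris pH 8.0 buffer with MgCl2, DTT, Tween-20 and 2.5 ug/ml poly(dI-dC); started with 200 nM TAMRA/BHQ-2 forked duplex and 2 mM ATP. Unwinding read as fluorescence (525/598 nm), two reads 2 h apart.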
# FEN1 inh = qHTS Assay for the Inhibitors of Human Flap endonuclease 1 (FEN1) | Recombinant FEN1 flap cleavage, fluorescence, 15 min | Potency, µM (series often up to 114 µM), for the others: at the highest dose activity change, negative = inhibition, actives largely listed as inhibitors | 390,000 compounds, 0.35% hits | AID 588795, 2011; note: potency is the fitted concentration of half-maximal effect; nearly all actives have a fitted effect of over 65% in size
#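 Potency values derive from four-parameter Hill fits of normalized qHTS data. The reaction used 10 nM FEN1 preincubated 15 min at room temperature with compound, then 50 nM DNA substrate, read at 0 and 15 min.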
# KAT2A inh = qHTS Assay for Inhibitors of GCN5L2; AID 504327, 2011; Potency, µM (top dose mostly 58.9 µM), inactives show at the highest dose activity change, negative = inhibition, hits mostly inhibitors; 390,000 compounds, 0.21% hits; GCN5L2 HAT assay, ThioGlo1 CoA-SH fluorescence; Histone acetyltransferase KAT2A (Homo sapiens), Q92830; note: potency is the fitted concentration of half-maximal effect
# Target sequence (Q92830 whole entry, looked up): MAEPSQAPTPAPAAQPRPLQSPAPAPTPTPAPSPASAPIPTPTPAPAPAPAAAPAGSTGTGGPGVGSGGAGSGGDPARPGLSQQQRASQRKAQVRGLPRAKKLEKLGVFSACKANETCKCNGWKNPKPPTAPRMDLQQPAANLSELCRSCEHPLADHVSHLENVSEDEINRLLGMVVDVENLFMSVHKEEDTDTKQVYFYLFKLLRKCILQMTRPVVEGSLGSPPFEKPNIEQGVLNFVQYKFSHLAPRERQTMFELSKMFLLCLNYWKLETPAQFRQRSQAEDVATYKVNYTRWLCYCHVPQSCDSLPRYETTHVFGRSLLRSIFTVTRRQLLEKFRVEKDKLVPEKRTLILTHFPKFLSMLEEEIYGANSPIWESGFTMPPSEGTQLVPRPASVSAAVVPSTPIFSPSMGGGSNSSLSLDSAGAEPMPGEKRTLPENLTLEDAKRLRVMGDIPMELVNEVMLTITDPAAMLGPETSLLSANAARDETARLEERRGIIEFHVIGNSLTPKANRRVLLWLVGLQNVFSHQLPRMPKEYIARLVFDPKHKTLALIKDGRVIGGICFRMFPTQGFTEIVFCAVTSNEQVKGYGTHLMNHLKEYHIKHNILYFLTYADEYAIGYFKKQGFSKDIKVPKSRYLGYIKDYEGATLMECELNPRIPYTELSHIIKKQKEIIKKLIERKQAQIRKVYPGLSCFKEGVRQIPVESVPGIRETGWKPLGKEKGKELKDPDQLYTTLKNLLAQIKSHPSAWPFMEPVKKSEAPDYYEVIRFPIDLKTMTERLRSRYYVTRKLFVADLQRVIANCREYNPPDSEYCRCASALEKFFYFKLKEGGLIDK
#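 Preincubate 20nM GCN5L2 with compound 15 min, RT → add 50uM ThioGlo1 + 75uM H3(1-25) + 70uM acetyl-CoA → read fluorescence 0 and 20 min. Primary qHTS; fluorescent artifacts likely.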
# Starred values were filed as active, the others as inactive; i = inactive; ? = inconclusive; . = no result shown; [ ] = remark or other dose. Unless noted, calls come from the whole dose curve; as a rule, active = well fitted curve in the direction sought with a large enough effect; inconclusive = small, poorly fitted or top-dose-only effect, or another doubt; inactive = no such curve, though single readings can be large; an effect the other way counts as inactive or inconclusive. Unless noted, % is set by controls: 0 for no effect and ±100 for the full control effect.
SMILES,BLM helicase inh,APE1 inh,PI5P4K alpha inh,RECQ1 helicase,FEN1 inh,KAT2A inh
CCC[n+]1c(C)sc2c3c(ccc21)CCCC3,-9%,1%,-55*,i,-6%,-7%
CCOC(=O)/C=C1\CN(Cc2ccc(OC)cc2)S(=O)(=O)c2ccc(C(F)(F)F)cc21,.,.,.,.,-28%,.
CSCC[C@H](NC(=O)[C@H](CCC(N)=O)NC(=O)[C@H](CCCCN)NC(=O)[C@H](CCCNC(=N)N)NC(=O)[C@H](Cc1ccc(O)cc1)NC(=O)[C@H](CCCNC(=N)N)NC(=O)[C@H](CO)NC(=O)[C@H](Cc1ccc(O)cc1)NC(=O)[C@H](CO)NC(=O)[C@H](CC(=O)O)NC(=O)[C@@H](NC(=O)[C@@H](N)Cc1ccccc1)[C@@H](C)O)C(=O)N[C@@H](C)C(=O)N[C@H](C(=O)N[C@@H](CCCCN)C(=O)N[C@@H](CCCCN)C(=O)N[C@@H](Cc1ccc(O)cc1)C(=O)N[C@@H](CC(C)C)C(=O)N[C@@H](C)C(=O)N[C@@H](C)C(=O)N[C@H](C(=O)N[C@@H](CC(C)C)C(=O)NCC(=O)N[C@@H](CCCCN)C(=O)N[C@@H](CCCNC(=N)N)C(=O)N[C@@H](Cc1ccc(O)cc1)C(=O)N[C@@H](CCCCN)C(=O)N[C@@H](CCC(N)=O)C(=O)N[C@@H](CCCNC(=N)N)C(=O)N[C@H](C(=O)N[C@@H](CCCCN)C(=O)N[C@@H](CC(N)=O)C(=O)N[C@@H](CCCCN)C(N)=O)C(C)C)C(C)C)C(C)C,?,-5%,.,-26%,.,-15%
N#C/C(=C/c1cn(Cc2ccc(F)cc2)c2ccccc12)C(=O)Nc1cccc(Cl)c1,-8%,.,.,.,89µM*,-15%
N#Cc1ccccc1S(=O)(=O)N1CCN(C(=O)c2cc3c(s2)CCC3)CC1,.,5.3µM*,?,.,-8%,-14%
CCn1c(CSc2nnc(-c3cccnc3)n2-c2ccccc2C)nc2cc(C(=O)O)ccc21,-16%,?,.,32µM*,.,0%
Nc1ccc(-c2c3ccc(=O)cc-3oc3cc(O)ccc23)cc1C(=O)O,-5%,-23%,-12,.,-35%,-3%
COc1ccc(C(=O)n2cnc(N)n2)cc1,-1%,-2%,-14,-12%,2%,2.2µM*
CCCCn1c(/C=C/c2ccco2)nc2ccccc21,?,7%,-25,0%,-1%,-3%
CC(C)C[C@H](NC(=O)[C@H](CC(C)C)NC(=O)[C@@H](Cc1c[nH]c2ccccc12)NC(=O)[C@H](Cc1ccccc1)NC(=O)[C@@H](Cc1c[nH]c2ccccc12)NC(=O)[C@H](CCC(N)=O)NC(=O)[C@H](CCC(N)=O)NC(=O)[C@@H]1CCCN1C(=O)[C@H](CCCCN)NC(=O)[C@@H]1CCCN1C(=O)[C@H](N)CCCN=C(N)N)C(N)=O,-4%,-2%,.,-11%,.,-9%
NC(=O)c1cc([N+](=O)[O-])ccc1NCCN1C(=O)c2ccc(C(=O)O)cc2C1=O,-1%,?,-87*,17%,-13%,-1%
C=C(C)C(=O)Nc1ccc2c(c1)OCCOCCOCCO2,?,-1%,-74*,?,?,2%
Cc1ccc(NC(=O)Cn2ncc(Cl)c(Cl)c2=O)cc1S(=O)(=O)N1CCCCC1,.,-23%,-58*,.,-12%,-23%
Cc1ccc(NC(=O)CN2C(=O)N/C(=C/c3cc(C)n(-c4ccc(C(=O)O)cc4)c3C)C2=O)cc1,-6%,?,-53*,40µM*,-10%,?
COCCNC(=O)/C(C#N)=C/c1ccccc1Br,-2%,13%,-63*,i,-1%,-3%
Cc1ccccc1OCc1nnc(SC(C)C(=O)O)n1-c1ccccc1 (stereo not drawn),.,.,-54*,.,.,.
CCCCn1c(SCC(=O)c2ccc(OC)cc2OC)nc2cc(S(N)(=O)=O)ccc21,-19%,?,-54*,-14%,-11%,-16%
CCOc1nc2cccc(C(=O)OC(C)OC(=O)OC3CCCCC3)c2n1Cc1ccc(-c2ccccc2-c2nn[nH]n2)cc1 (stereo not drawn),-18%,6%,.,?,.,20µM*
C[C@@H]1COC(=O)O1,-4%,0%,.,-5%,.,-22%
Cc1ccc(S(=O)(=O)N2CCN(c3nc(Nc4ccccc4O)nc4ccccc34)CC2)cc1,.,.,.,.,4%,.
N#Cc1ccc(NC(=O)CSc2nc3[nH]c(=O)cc(O)c3s2)cc1,.,?,-8,.,-32%,-12%
CC[C@H](C)[C@H](NC(=O)[C@H](CCC(=O)O)NC(=O)[C@@H](N)CO)C(=O)N[C@@H](CCC(N)=O)C(=O)N[C@@H](CC(C)C)C(=O)N[C@@H](CCSC)C(=O)N[C@@H](Cc1cnc[nH]1)C(=O)N[C@@H](CC(N)=O)C(=O)N[C@@H](CC(C)C)C(=O)NCC(=O)N[C@@H](CCCCN)C(=O)N[C@@H](Cc1cnc[nH]1)C(=O)N[C@@H](CC(C)C)C(=O)N[C@@H](CC(N)=O)C(=O)N[C@@H](CO)C(=O)N[C@@H](CCSC)C(=O)N[C@@H](CCC(=O)O)C(=O)N[C@@H](CCCNC(=N)N)C(=O)N[C@H](C(=O)N[C@@H](CCC(=O)O)C(=O)N[C@@H](Cc1c[nH]c2ccccc12)C(=O)N[C@@H](CC(C)C)C(=O)N[C@@H](CCCNC(=N)N)C(=O)N[C@@H](CCCCN)C(=O)N[C@@H](CCCCN)C(=O)N[C@@H](CC(C)C)C(=O)N[C@@H](CCC(N)=O)C(=O)N[C@@H](CC(=O)O)C(=O)N[C@H](C(=O)N[C@@H](Cc1cnc[nH]1)C(=O)N[C@@H](CC(N)=O)C(=O)N[C@@H](Cc1ccccc1)C(=O)O)C(C)C)C(C)C,-1%,0%,.,-10%,.,-4%
CCCCCCCCN1C(=O)[C@H](CC(=O)NCc2ccc(C)o2)C[C@@]2(C(=O)OCC)CCC=C12,.,.,-61*,.,.,.
O=c1[nH]/c(=C/c2ccc3c(c2)OCO3)c(=O)[nH]/c1=C/c1ccc2c(c1)OCO2,.,.,.,.,-4%,.
O=C(C1COc2ccccc2O1)N1CCCC1 (stereo not drawn),-4%,1%,-3,-4%,-5%,-7%
SMILES,BLM helicase inh,APE1 inh,PI5P4K alpha inh,RECQ1 helicase,FEN1 inh,KAT2A inh
Clc1ccc(-c2nc3ccc(Cl)cn3c2Cc2cccc(Cl)c2)cc1,.,.,-4,.,.,.
N#Cc1c(N2CCCC2)nc(N)c2c(N)nc(N3CCCC3)cc12,2.8µM*,?,-9,?,?,-22%
COc1cccc(Nc2ncc3nc(CCc4ccccc4)c(=O)n(C4CC4)c3n2)c1,-2%,0%,.,-3%,.,25µM*
C=CCn1c(SCc2nc3sc(C(=O)O)c(C)c3c(=O)[nH]2)nnc1-c1ccc(C(C)(C)C)cc1,-5%,?,-51*,-2%,45µM*,-1%
Cn1cc(C(c2ccccc2OCC(=O)O)c2cn(C)c3ccccc23)c2ccccc21,-3%,34%,-53*,.,-11%,-5%
CC(C)(C)CNc1nc(C#N)nc(Nc2ccccc2)n1,-9%,-5%,.,i,.,.
COc1cc2sc3cc(NCCCN4CCOCC4)ccc3c(=O)c2cc1OC,.,-13%,4,.,?,-23%
Cc1noc(C)c1S(=O)(=O)N1CCc2nc(COc3ccccc3)c3c(c2C1)CO[C@@H](C)C3,4%[12.4 µM],13%[12.4 µM],.,i[11.5 µM],.,.
COc1ccc2c(c1)O[C@H](c1ccc3c(c1)OCO3)[C@@H](OC(=O)NCc1ccco1)C2=O,2%,-12%,.,-4%,.,.
Clc1ccc2c(N/N=C/c3ccc(Br)cc3)ccnc2c1,-11%,7%,-73*,i,-16%,-4%
CN1CCCc2ccccc21,.,.,.,.,-13%,.
CCc1cc2c(-c3ccccc3)cc(=O)oc2cc1OC(C)C(=O)O (stereo not drawn),0%,4%,-5,.,-1%,-15%
CCC(C)C(NC(=O)OC(C)(C)C)C(=O)NC1COC2CC(n3ccc(NC(C)=O)nc3=O)OC12 (stereo not drawn),3%,2%,.,i,15%,.
Cc1cccc[n+]1C1C(c2ccccc2)C(C#N)=C(C(=C=[N-])C#N)NC1(O)C1CC1 (stereo not drawn),-9%,1%,-74*,0%,-24%,-8%
Cc1cccc(-n2ncc3c(Nc4ccc(Oc5ccc(Cl)cc5)cc4)ncnc32)c1,-11%,.,.,.,9%,-9%
CN(CCCc1cnc[nH]1)C(=S)NCCCN(Cc1ccc(Cl)cc1)c1ccc(Br)cn1,.,.,.,.,2%,.
NC(=O)c1ccc(N=C2C(=O)Nc3ccc([N+](=O)[O-])cc32)cc1,32µM*,-3%,5,i,?,-10%
CCCCCCCCCOC(=O)CNc1nc(C#N)nc(NCC(=O)OCCCCCCCCC)n1,.,.,.,.,-9%,.
